Assay results published in PubChem BioAssay AID504332 (National Center for Advancing Translational Sciences (NCATS), 2011).
The whole screen tested about 350,000 compounds, of which about 31,000 (8.9%) were called active. About 15% were inconclusive and are not listed. The call rests on the fitted dose curve; in most records, active means well fitted inhibition curve with a large enough effect; inconclusive means small, poorly fitted or top-dose-only effect; inactive means no such curve, though single readings can be large or run the other way. The full list was thinned out, with actives kept by preference.
Further: nearly all actives have a fitted effect of over 75% in size.
On the % scale 0 is the no-effect control and ±100 the full control effect; potency means the concentration at half of the fitted maximal effect.

What follows are molecules tested against Histone-lysine N-methyltransferase EHMT2 (Homo sapiens) (UniProt Q96KQ7) (assay: qHTS Assay for Inhibitors of Histone Lysine Methyltransferase G9a). Conditions: G9a H3K9 monomethylation, AlphaScreen, 2 h; series mostly up to 59 µM; activity, negative = inhibition: at the top concentration.
Chain of Histone-lysine N-methyltransferase EHMT2 (Homo sapiens) (Q96KQ7 913-1193 limits assumed): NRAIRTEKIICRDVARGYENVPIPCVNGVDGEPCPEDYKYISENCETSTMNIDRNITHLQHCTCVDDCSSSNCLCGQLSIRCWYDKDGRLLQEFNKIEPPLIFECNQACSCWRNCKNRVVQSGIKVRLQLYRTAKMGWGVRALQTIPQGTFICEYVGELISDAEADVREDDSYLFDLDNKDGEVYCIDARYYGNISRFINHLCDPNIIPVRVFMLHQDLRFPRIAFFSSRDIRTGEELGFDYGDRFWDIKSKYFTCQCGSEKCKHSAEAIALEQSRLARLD
Text: Methylated lysines, on the N-terminal tails of histone proteins serve as epigenetic markers to recruit factors that can then modify local chromatin structure to lead to functional consequences. G9a and other members of the SUV39 family of the SET domain-containing superfamily of histone lysine methyltransferases (HMT) have been identified to specifically methylate Lys9 of histone H3 (H3K9). G9a catalyzes the mono- and di-methylation of H3K9 in mammalian euchromatic regions, where the resulting H3K9me2 is indicative of transcriptional repression. […] The inhibition of G9a will result in transcriptional activation and work synergistically with DNA methyltransferase and histone deacetylase inhibitors, to kill cancer cells. This qHTS assay for identification of G9a inhibitors is a chemiluminescence based AlphaScreen (PerkinElmer). Methylation of biotinylated-histone peptide is measured through specific antibody-based detection, in conjunction with streptavidin-coated donor and anti-IgG antibody-coated acceptor beads. The method is particularly well suited for detection of inhibitors acting by the desired histone peptide competitive mechanism and is applicable to testing other HMTs. Although AlphaScreen has significant advantages with its utility in a variety of epigenetic target assays, the primary screening data provided in this deposition should be used with caution due to the prevalence of screening artifacts. An AlphaScreen counterscreen is highly recommended to be run against any putative actives to eliminate non specific artifacts. Alternatively, one can use other AlphaScreen assays in PubChem to filter out promiscuous hits. Quinn et al. A chemiluminescence-based method for identification of histone lysine methyltransferase inhibitors. Mol Biosyst 6(5): 782-8. 2010. PMID: 20567762 [2] Baell,Holloway. New substructure filters for removal of pan assay interference compounds (PAINS) from screening libraries and for their exclusion in bioassays. J Med Chem. 53(7):2719-40. 2010. PMID: 20131845 NIH Molecular Libraries Probe Production Network [MLPCN] NIH Chemical Genomics Center [NCGC] Structural Genomics Consortium (SGC) NIH Grant: 5U54 MH084681-02
To each well of a 1,536w plate, 2ul of HMT enzyme (final 20nM) were added, using a nanoliter dispenser. The G9a- and GLP-inhibitor BIX-01294 (CID: 25150857) are used as an intraplate control, with a 16-point titration in duplicate. A Kalypsys pin-tool transferred 23nl of library compound solution in DMSO to each well. Following a 15 min incubation of enzyme with compounds at room temperature, 1ul mixture of b-H3K9 peptide substrate (final 500nM) and SAM cofactor (final 20uM) were added. Reactions were allowed to proceed at room temperature for 2 hours. Methylated b-H3K9 peptide product was detected with 0.5 ug/mL rabbit polyclonal anti-monomethyl histone H3K9 antibody (Abcam Inc., Cambridge, MA) and 20 ug/mL each streptavidin-coated donor and anti-rabbit IgG acceptor AlphaScreen beads. Antibody and beads were added in a 1ul dispense, for a final volume of 4ul, and plates were incubated, protected from the light, for 10 min at room temperature. Microplates were then read on an EnVision multilabel plate reader using the 1,536 plate HTS AlphaScreen aperture (excitation time 80 ms, measurement time 240 ms).
In the case of `CCN(CC)c1ccc(NC(=O)CN2CCN(c3ccccn3)CC2)cc1`, the Potency is reported as 44.7 µM (active).
With `Cc1c(C(=O)Nc2ccccn2)oc2ccc(Br)cc12` the activity, negative = inhibition was 2.88% [at 102 µM] (inactive).
`CC(C)(C)n1ncc2c(=O)n(Cc3c(Cl)cccc3Br)cnc21` was tested, and the activity, negative = inhibition was -12.6% [at 2.33 µM] (inactive).
With `CC(OC(=O)c1ccc(-n2cnnn2)cc1)C(=O)NCc1ccccc1` (configuration not stated) the “activity, negative = inhibition” value was -1.43% [at 102 µM] (inactive).
`CCOC(=O)c1ccc(NC2=CC(c3ccc(OCC)cc3)N(c3ccc(C(=O)OCC)cc3)C2=O)cc1` (configuration not stated) was tested, and the “activity, negative = inhibition” value was -41.8% (inactive).
With `COc1ccc(NC(=O)CN(C)C(=O)c2ccc(COc3ccccc3)o2)cc1` the “activity, negative = inhibition” value was 8.51% [at 102 µM] (inactive).
In the case of `Cc1ccc2nc(SCC(=O)N3CCN(c4ccccc4)CC3)nc(=O)n2c1`, the “activity, negative = inhibition” value is reported as -0.43% [at 0.501 µM] (inactive).
`Cc1noc2ncnc(NCc3ccccc3Cl)c12` was tested, and the “activity, negative = inhibition” value was 1.98% (inactive).
For `CCOc1ccc(C2CC(=O)c3c([nH]c(C(=O)OCc4ccccc4)c3C)C2)cc1` (configuration not stated), the “activity, negative = inhibition” value was 0.425% (inactive).
With `CCN(CC(=O)Nc1c(F)cccc1F)C(=O)CN1c2cccc3cccc(c23)S1(=O)=O` the “activity, negative = inhibition” value was 5.18% [at 0.501 µM] (inactive).
`COc1cc(Cl)c(S(=O)(=O)n2cnc(C)c2)cc1Cl` was tested, and the “activity, negative = inhibition” value was 8.6% (inactive).
With `CCOC(=O)CSc1nc2sc3c(c2c(=O)[nH]1)CC(C)(C)OC3` the “activity, negative = inhibition” value was -73.9% [at 102 µM] (inactive).
With `OCC[C@H]1C[C@@H](O)[C@H](O)[C@@]2(OCCc3ccccc32)O1` the “activity, negative = inhibition” value was -2.06% [at 2.33 µM] (inactive).
In the case of `COc1ccc(Cl)cc1NC(=O)CSc1nc(=O)[nH]c2c1CCCC2`, the “activity, negative = inhibition” value is reported as -3.14% (inactive).
With `CC1CCN(S(=O)(=O)c2ccc3c(c2)N(CC(=O)NCCc2ccccc2)C(=O)CO3)CC1` the “activity, negative = inhibition” value was -25.8% (inactive).
With `COC(=O)c1c(NC(=O)c2cccs2)sc2c1CCCC2` the “activity, negative = inhibition” value was -19.4% (inactive).
With `COc1ccc(CNc2nc(-c3ccc(Cl)cc3)cc(C(F)(F)F)n2)cc1` the “activity, negative = inhibition” value was 195% (inactive).
For `Cc1cccc[n+]1CC(=O)c1ccccc1`, the “activity, negative = inhibition” value was 14.2% [at 102 µM] (inactive).
For `CCc1cc(=O)oc2c(C)c(OCC(=O)NCCN3CCOCC3)ccc12`, the “activity, negative = inhibition” value was -1.68% [at 102 µM] (inactive).
For `CCCC1CCC(=NNC(=S)NCCc2ccccc2)CC1` (configuration not stated), the Potency was 14.1 µM (active).
With `Cc1cc(=O)n2[nH]c(-c3cccc(Cl)c3)cc2n1` the activity, negative = inhibition was -10.1% [at 102 µM] (inactive).
In the case of `CNC(=S)NNC(=O)c1oc2nc(-c3ccccc3)cc(-c3ccco3)c2c1N`, the Potency is reported as 10 µM (active).
For `COc1ccc(NS(=O)(=O)c2ccc(F)cc2F)cn1`, the activity, negative = inhibition was 9.65% [at 102 µM] (inactive).
With `CCCCn1nc(C(=O)Nc2cccc(C(=O)NC3CC3)c2)c2ccccc2c1=O` the “activity, negative = inhibition” value was 5.39% [at 2.33 µM] (inactive).
In the case of `C[N+]1(CC(O)COc2ccccc2)CCN(C(=O)c2ccc([N+](=O)[O-])cc2)CC1` (configuration not stated), the Potency is reported as 6.31 µM (active).
For `Cc1c(C)c(C)c2[nH]c(=S)[nH]c2c1C`, the Potency was 1.12 µM (active).
For `N=c1c2c3c(sc2ncn1N)CCCC3`, the “activity, negative = inhibition” value was -1.8% [at 102 µM] (inactive).
With `O=C(O)CC1S/C(=N\N=C/c2ccccc2O)N(c2ccc(O)cc2)C1=O` (configuration not stated) the “activity, negative = inhibition” value was 31.1% (inactive).
In the case of `COc1ccccc1/C=C/C1=NC(=C\N(C)C)/C(=O)O1`, the “activity, negative = inhibition” value is reported as 0.665% (inactive).
In the case of `Cc1ccccc1N1C(=O)C2ON(c3ccccc3)C(c3ccncc3)C2C1=O` (configuration not stated), the Potency is reported as 44.7 µM (active).
For `NC(=O)C1CCN(C(=O)c2ccc3c(=O)n(Cc4cccc(Br)c4)c(=S)[nH]c3c2)CC1`, the Potency was 39.8 µM (active).
For `CCSc1nnc(NC(=O)c2cc(=O)c3cc(C)c(C)cc3o2)s1`, the “activity, negative = inhibition” value was -6.05% (inactive).
With `CN(C)c1cccc(C(=O)Nc2nc3ccc(S(=O)(=O)NC(C)(C)C)cc3s2)c1` the “activity, negative = inhibition” value was -4.07% (inactive).
In the case of `COc1ccc(OCc2ccc(-c3nc4ccccc4c(=O)n3N)o2)cc1`, the “activity, negative = inhibition” value is reported as 14.4% [at 2.33 µM] (inactive).
For `COc1ccc(NC(=O)CN(C)C(=O)c2cccc(S(=O)(=O)N3CCN(c4ccccc4)CC3)c2)cc1`, the “activity, negative = inhibition” value was -46.2% [at 102 µM] (inactive).
In the case of `O=C(COC(=O)c1ncc(Cl)c(Cl)c1Cl)NC1CCS(=O)(=O)C1` (configuration not stated), the “activity, negative = inhibition” value is reported as 3.15% [at 12.7 µM] (inactive).
For `CCS(=O)(=O)C1=NSC2=NC(=O)/C(=C\c3cc(C)n(-c4cccc(OC)c4)c3C)C(=N)N21`, the “activity, negative = inhibition” value was 8.92% (inactive).
`CCOC(=O)C1CCCCN1Cc1ccc(OC)c(OC)c1OC` (configuration not stated) was tested, and the Potency was 12.6 µM (active).
In the case of `Cc1c(NC(=S)NCc2ccc(F)cc2)cccc1[N+](=O)[O-]`, the Potency is reported as 39.8 µM (active).
`CC1CCC2CCCCC2N1C(=O)c1cc([N+](=O)[O-])cc([N+](=O)[O-])c1` (configuration not stated) was tested, and the Potency was 44.7 µM (active).
`COc1cc(/C=C/C2=CC(C)(C)NC(=S)N2)cc(OC)c1OC` was tested, and the Potency was 39.8 µM (active).
With `CCCCNC(=O)CCNC(=O)c1ccc(C(C)(C)C)cc1` the activity, negative = inhibition was -0.948% [at 102 µM] (inactive).
In the case of `CCC(=O)N1c2ccccc2CC1C(=O)N1CCN(c2ccccc2F)CC1` (configuration not stated), the activity, negative = inhibition is reported as 0.329% [at 12.7 µM] (inactive).
With `CO[C@H]1[C@@H]2C=CO[C@@H](O[C@H]3O[C@@H](CO)[C@H](O)[C@@H](O)[C@@H]3O)[C@@H]2[C@@]2(CO)O[C@@H]12` the activity, negative = inhibition was -4.51% [at 2.33 µM] (inactive).
With `O=C(Cc1ccc(Cl)cc1)NC1CCS(=O)(=O)C1` (configuration not stated) the “activity, negative = inhibition” value was 28.8% [at 102 µM] (inactive).
`C=CCNC(=O)COc1coc(CN2CCN(Cc3ccccc3)CC2)cc1=O` was tested, and the activity, negative = inhibition was 18.3% [at 0.501 µM] (inactive).
`Cc1nn2c(=O)cc(COC(=O)CNC(=O)c3ccc(F)cc3)nc2s1` was tested, and the “activity, negative = inhibition” value was 1.25% (inactive).
